The text below walks through data of PubChem BioAssay AID1839 (Johns Hopkins Ion Channel Center, 2009).

SMILES strings stand for the structures. In all, about 2,400 compounds went through this assay and about 220 (9.2%) were called active. For the sample, actives were picked, then their nearest neighbours and some compounds at random. Values without a mark were called inactive.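 The calls were made as follows: active = signal change above the mean of dofetilide-free buffer controls plus 3 SD, so a positive margin; inactive = the rest.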

A short description of this assay: nonspecific flux effects in parental CHO-K1, confirmation, counter-screen for hERG block protection project, cell-based, CHO-K1 parental line, FluxOR thallium flux (AID 1839).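 Also: compounds applied alone with no dofetilide to cells lacking hERG.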 To be noted: CHO-K1 parental cells, FluxOR thallium flux fluorescence; at 10 µM.
With `Cc1ccc(N/C=C/C(=O)c2cccs2)cc1`, the signal change vs control minus 3*SD hit threshold (margin above threshold, higher = more increase) is -25.9%.

Regarding `CCCCCOc1ccc(C2C(C(C)=O)=C(C)Nc3ncnn32)cc1OC` (stereo not drawn), the signal change vs control minus 3*SD hit threshold (margin above threshold, higher = more increase) is -35.5%.

Consider `COc1ccc(/C=C/c2cc(=O)c3cc(Cl)ccc3o2)cc1`, for which the signal change vs control minus 3*SD hit threshold (margin above threshold, higher = more increase) was -32.9%.

Turning to `CCCOc1ccc(-c2c(=O)n(O)c3ccccc3[n+]2[O-])cc1`, the signal change vs control minus 3*SD hit threshold (margin above threshold, higher = more increase) is 29.7% (active).

`c1ccc(SSc2ccccn2)nc1`: the signal change vs control minus 3*SD hit threshold (margin above threshold, higher = more increase) is -36.9%.

Turning to `CCCCC1(O)CC(C(F)(F)F)=NN1C(=O)COc1ccccc1` (stereo not drawn), the signal change vs control minus 3*SD hit threshold (margin above threshold, higher = more increase) is -36.4%.

As to `C=CCn1c(=S)[nH]c2scc(-c3cccs3)c2c1=O`, the signal change vs control minus 3*SD hit threshold (margin above threshold, higher = more increase) is 37.4% (active).

Consider `CCOC(=O)c1sc2ncnc(NCc3ccco3)c2c1C`, for which the signal change vs control minus 3*SD hit threshold (margin above threshold, higher = more increase) is 1.7% (active).

On to `CCOc1ccc(N(CC)C(=O)COc2cc(=O)n(C)c3ccccc23)cc1`, for which the signal change vs control minus 3*SD hit threshold (margin above threshold, higher = more increase) was -18.3%.

As for `CCOc1ccc2nc(/N=C/c3nc(-c4ccccc4)oc3O)sc2c1`, the signal change vs control minus 3*SD hit threshold (margin above threshold, higher = more increase) was -18.5%.

As to `O=C(NC(=S)Nc1cccc([N+](=O)[O-])c1)c1ccco1`, the signal change vs control minus 3*SD hit threshold (margin above threshold, higher = more increase) is -40.6%.

For `CCCCn1nc(NC(=O)COC)c2cc3ccc(C)cc3nc21`, the signal change vs control minus 3*SD hit threshold (margin above threshold, higher = more increase) is -27.6%.

`O=C(c1ccccc1)c1nccn1-c1ccc(Cl)nn1`: the signal change vs control minus 3*SD hit threshold (margin above threshold, higher = more increase) was -27.6%.

`CC(C)c1nc2sc3c(=S)nc[nH]c3c2c2c1CCC2`: the signal change vs control minus 3*SD hit threshold (margin above threshold, higher = more increase) is -10.6%.

Take `C=CCn1c2ccccc2c(=O)c2cc(C#Cc3ccsc3)ccc21`: the signal change vs control minus 3*SD hit threshold (margin above threshold, higher = more increase) is -24.5%.

In the case of `Cc1ccc(NC(=S)c2nc3ccccc3s2)cc1`, the signal change vs control minus 3*SD hit threshold (margin above threshold, higher = more increase) is -24.9%.

`S=c1[nH]c2ccccc2c2ccccc12`: the signal change vs control minus 3*SD hit threshold (margin above threshold, higher = more increase) was -25%.

As to `S=c1nc(-c2ccccc2)c(-c2ccccc2)n[nH]1`, the signal change vs control minus 3*SD hit threshold (margin above threshold, higher = more increase) is -37%.

For `Cc1ccnc(SCCn2c(N3CC(C)OC(C)C3)nc3c2c(=O)n(C)c(=O)n3C)n1` (stereo not drawn), the signal change vs control minus 3*SD hit threshold (margin above threshold, higher = more increase) is -31.9%.

For `Cc1ccc(-c2c(=O)n(O)c3ccccc3[n+]2[O-])cc1`, the signal change vs control minus 3*SD hit threshold (margin above threshold, higher = more increase) is 15.9% (active).

With `O=C(COc1ccc(Cl)cc1)NNC(=O)C(=O)NC1CCCCC1`, the signal change vs control minus 3*SD hit threshold (margin above threshold, higher = more increase) is -26.3%.

Consider `CSC(=S)N/N=C(\C)c1ccccc1`, for which the signal change vs control minus 3*SD hit threshold (margin above threshold, higher = more increase) was 15.8% (active).

For the molecule `Cc1ccc(NC(=O)C(=O)NNC(=O)c2ccccc2C)cc1Cl`, the signal change vs control minus 3*SD hit threshold (margin above threshold, higher = more increase) was 35% (active).

Turning to `CC(C)C(=O)Nc1ccc(NC(=O)CCc2ccccc2)cn1`, the signal change vs control minus 3*SD hit threshold (margin above threshold, higher = more increase) is -33.7%.

For the molecule `O=c1c(-c2ccccc2)[n+]([O-])c2ccccc2n1O`, the signal change vs control minus 3*SD hit threshold (margin above threshold, higher = more increase) is -26.3%.

For `Cc1cc(Cl)ccc1OC(C)C(=O)NCCc1ccc2c(c1)OCCO2` (stereo not drawn), the signal change vs control minus 3*SD hit threshold (margin above threshold, higher = more increase) is -37.2%.

With `O=c1c2cc(Br)ccc2nc(-c2cccc(C(F)(F)F)c2)n1O`, the signal change vs control minus 3*SD hit threshold (margin above threshold, higher = more increase) is 69.7% (active).

Consider `O=c1c2ccccc2[nH]c(=S)n1CCC1=CCCCC1`, for which the signal change vs control minus 3*SD hit threshold (margin above threshold, higher = more increase) was 3% (active).

`CCC(C)(C)NC(=O)c1ccc(Sc2nncn2C)c([N+](=O)[O-])c1`: the signal change vs control minus 3*SD hit threshold (margin above threshold, higher = more increase) is -27.2%.

Turning to `COc1ccc(OC(=O)Cc2cccc3ccccc23)cc1`, the signal change vs control minus 3*SD hit threshold (margin above threshold, higher = more increase) is -30.2%.

With `CCN(CC)C(=O)CN1C(=O)c2cccc3cccc(c23)C1=O`, the signal change vs control minus 3*SD hit threshold (margin above threshold, higher = more increase) is -21.1%.

On to `Cc1ccccc1Cn1nc(C)c(NC(=O)c2ccccc2)c1C`, for which the signal change vs control minus 3*SD hit threshold (margin above threshold, higher = more increase) is 11.5% (active).

As for `CCOC(=O)/C(C)=N/NC(=O)c1ccc([N+](=O)[O-])cc1`, the signal change vs control minus 3*SD hit threshold (margin above threshold, higher = more increase) is -4.1%.

For the molecule `C=CCN(CC=C)C(=S)NC(=O)Cc1cccc2ccccc12`, the signal change vs control minus 3*SD hit threshold (margin above threshold, higher = more increase) was -17.1%.

For `O=C(Nc1ccc(-c2csc(Nc3cccc(C(F)(F)F)c3)n2)cc1)c1ccccc1`, the signal change vs control minus 3*SD hit threshold (margin above threshold, higher = more increase) was -35.7%.

Turning to `CCOC(=O)/C(C)=N/NC(=O)c1cccc([N+](=O)[O-])c1`, the signal change vs control minus 3*SD hit threshold (margin above threshold, higher = more increase) is -14.2%.

With `O=c1c2ccc(Cl)cc2nc(-c2cccc(C(F)(F)F)c2)n1O`, the signal change vs control minus 3*SD hit threshold (margin above threshold, higher = more increase) is 66.5% (active).

On to `CCOC(=O)NC(=S)Nc1ccc(C(C)(C)C)cc1Br`, for which the signal change vs control minus 3*SD hit threshold (margin above threshold, higher = more increase) was -0.4%.

Regarding `COc1ccc(C2/C(=C(/O)c3ccc(Br)cc3)C(=O)C(=O)N2C)cc1` (stereo not drawn), the signal change vs control minus 3*SD hit threshold (margin above threshold, higher = more increase) was -34.2%.

In the case of `O=C(NC(=S)N1CCCc2ccccc21)c1ccc(Br)cc1`, the signal change vs control minus 3*SD hit threshold (margin above threshold, higher = more increase) was -8.9%.

As for `S=c1nc(C2CC2)[nH]c2ccccc12`, the signal change vs control minus 3*SD hit threshold (margin above threshold, higher = more increase) is -0.5%.

Take `O=C(COc1coc(CN2CCc3ccccc3C2)cc1=O)Nc1cccc(Cl)c1`: the signal change vs control minus 3*SD hit threshold (margin above threshold, higher = more increase) was -31.3%.

Regarding `CCCOc1ccc(OC(=O)c2ccc(Br)o2)cc1`, the signal change vs control minus 3*SD hit threshold (margin above threshold, higher = more increase) was -5.2%.

Take `C=CCNC(=O)c1onc(CSc2ccc(OC)cc2)c1C(=O)O`: the signal change vs control minus 3*SD hit threshold (margin above threshold, higher = more increase) is -35.4%.

For the molecule `C/C(Cl)=C\Cn1c(O)c(N=NC(N)=S)c2cc(Br)ccc21`, the signal change vs control minus 3*SD hit threshold (margin above threshold, higher = more increase) is -15.7%.

Turning to `CCC1(C(=O)O)NC(c2cc(OC)ccc2O)C2C(=O)N(Cc3ccccc3)C(=O)C21` (stereo not drawn), the signal change vs control minus 3*SD hit threshold (margin above threshold, higher = more increase) was -29.6%.

Consider `Cc1ccc(C)c(NC(=S)NC(=O)c2cncc(Br)c2)c1`, for which the signal change vs control minus 3*SD hit threshold (margin above threshold, higher = more increase) is -24.9%.

For the molecule `O=C(Cc1ccccc1)Nn1c(-c2ccccc2)nc2ccccc2c1=O`, the signal change vs control minus 3*SD hit threshold (margin above threshold, higher = more increase) was -21.4%.

As to `O=c1[nH]c2ccc(S(=O)(=O)NCc3ccccc3)cc2[nH]1`, the signal change vs control minus 3*SD hit threshold (margin above threshold, higher = more increase) was -30.8%.

In the case of `COc1ccccc1NC(=O)C(=O)NNC(=O)c1ccco1`, the signal change vs control minus 3*SD hit threshold (margin above threshold, higher = more increase) is 6.5% (active).

Regarding `Cc1ccc(Nc2nc(C)cs2)cc1`, the signal change vs control minus 3*SD hit threshold (margin above threshold, higher = more increase) is -10.7%.

`CCOC(=O)c1sc(NC(=O)c2ccccc2C(=O)O)c(C(=O)OCC)c1C`: the signal change vs control minus 3*SD hit threshold (margin above threshold, higher = more increase) was -19%.

Regarding `Cc1cc(Br)c(NC(=O)COC(=O)C2CC2C)c(Br)c1` (stereo not drawn), the signal change vs control minus 3*SD hit threshold (margin above threshold, higher = more increase) is -27.2%.

Take `NC(=O)c1cccc(N=Cc2cc(Cl)cc(Cl)c2O)c1`: the signal change vs control minus 3*SD hit threshold (margin above threshold, higher = more increase) is -22.3%.

Turning to `O=C(N/N=C/c1cc(Cl)ccc1O)c1ccccc1Br`, the signal change vs control minus 3*SD hit threshold (margin above threshold, higher = more increase) is -21.5%.

As for `Cc1cc(C)c(C(=O)c2ccc(C(=O)N3CCCCC3)cc2)c(C)c1`, the signal change vs control minus 3*SD hit threshold (margin above threshold, higher = more increase) is -37.3%.

Take `O=c1c2ccc(Cl)cc2[nH]c(=S)n1CCC1=CCCCC1`: the signal change vs control minus 3*SD hit threshold (margin above threshold, higher = more increase) is 4.8% (active).

Take `Cc1ccc(-c2cc(-c3n[nH]c(=S)o3)c3ccccc3n2)cc1`: the signal change vs control minus 3*SD hit threshold (margin above threshold, higher = more increase) is -2.6%.

With `CC1Cc2ccccc2N1C(=S)NC(=O)C1(C)CC1(Cl)Cl` (stereo not drawn), the signal change vs control minus 3*SD hit threshold (margin above threshold, higher = more increase) was 11.2% (active).

As for `COc1ccccc1C(=O)NCc1ccc2c(c1)OCO2`, the signal change vs control minus 3*SD hit threshold (margin above threshold, higher = more increase) was -31%.

`O=C(NC(=S)Nc1ccccc1)c1cccs1`: the signal change vs control minus 3*SD hit threshold (margin above threshold, higher = more increase) is -16.6%.

As for `CCOC(=O)c1c(NS(=O)(=O)Cc2ccccc2)sc2c1CCCC2`, the signal change vs control minus 3*SD hit threshold (margin above threshold, higher = more increase) was -0.7%.

Turning to `COc1cc(OC)cc(C(=O)NC(=S)N(Cc2ccccc2)C(C)C)c1`, the signal change vs control minus 3*SD hit threshold (margin above threshold, higher = more increase) was -1.3%.
